Common to all, as to test: NCI-60 one-dose screen, 48 h (100 = growth as untreated, 0 = no growth, -100 = all killed)
Holding throughout (conditions): 10 µM unless noted

Assay [1] relates to NCI-H23 lung.
The subject of assay [2] is NCI-H226 lung.
Assay [3] concerns NCI-H322M lung.
Assay [4] relates to HOP-62 NSCLC.
The subject of assay [5] is NCI-H460 lung.
The subject of assay [6] is HOP-92 NSCLC.
The subject of assay [7] is NCI-H522 lung.
For assay [8], the system named is A549/ATCC NSCLC.
Assay [9] deals with 786-0 renal.
Assay [10] has as its system COLO 205 colon.

The panel holds about 83,000 compounds, 20% with a hit somewhere; the sample as a whole holds those more often.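 Cells were grown in 96-well plates and exposed to the test compound at a single concentration for 48 hours; results are reported as percent growth, with values below 10 considered active.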 A number with no mark means an inactive call. The source made the active and inactive calls.

As for `FC(F)(F)CN1CCN(CCn2c(C(F)(F)F)cc3c(Cl)ncnc32)CC1`, the growth in assay [1] was 16.5%; in assay [2], 86.7%; in [3], -22.9% (active); in [4], 40.2%; in [5], -41.2% (active); in assay [6] it was 72.2%. For the same compound, the growth is -79.3% (active) in assay [7], 98.8% in [8], 84.6% in assay [9] and 70.5% in assay [10].
Consider `S=C(Nc1ccc(OCc2nc3ccc(Cl)cc3[nH]2)cc1)NC1CCCCC1`, for which the growth in assay [1] was -68.3% (active); in [2], -1.48% (active); in assay [3], 9.78% (active); in assay [4], -20.7% (active); in assay [5], -21.5% (active); in assay [6], -4.42% (active). Besides, the growth in assay [7] was -21.4% (active); in assay [8], 15.6%; in assay [9], -20.6% (active); in assay [10], -68.4% (active).
On to `COC(=O)c1c(C(=O)OC)c2c3ccccc3c3ccccc3n2c1C(=O)C(F)(F)F`, for which the growth was 89.1% in [1]; 80% in [2]; 101% in [3]; 107% in [4]; 105% in [5]; 97.2% in assay [6]. For the same compound, the growth is 96.4% in assay [7], 111% in assay [8], 102% in assay [9] and 108% in [10].
On to `CS(=O)(=O)c1ccc(-n2nc(C(=O)NCc3ccccc3)cc2-c2ccc(Cl)cc2)cc1`, for which the growth in assay [1] was 89.9%; in assay [2], 85%; in [3], 88.1%; in assay [4], 106%; in assay [5], 71.2%; in [6], 88.1%. Besides, the growth in assay [7] is 58.7%; in assay [8], 70%; in assay [9] it was 71%; in [10], 107%.
Take `CN1C(=O)C(O)(CC(=O)c2cc3ccccc3oc2=O)c2ccccc21` (stereo not given): the growth is 93.3% in assay [1]; 81% in assay [2]; 103% in assay [3]; 97% in assay [4]; 114% in assay [5]; 110% in assay [6]. For the same compound, the growth in [7] was 92.7%; in assay [8] it was 111%; in assay [9] it was 105%; in assay [10], 114%.
As to `Clc1ccc2c(NCCNC34CC5CC(CC(C5)C3)C4)ccnc2c1`, the growth was -73.2% (active) in assay [1]; -24.4% (active) in assay [2]; -61.7% (active) in [3]; -76.7% (active) in assay [4]; -63.1% (active) in assay [5]; -64.7% (active) in assay [6]. Moreover, the growth in assay [7] is -76.7% (active); in assay [8] it was -33% (active); in assay [9] it was -79.8% (active); in assay [10] it was -58.1% (active).
With `O=C1Nc2cc(-c3ccc(NS(=O)(=O)c4ccc(F)c(Cl)c4)cc3)ccc2/C1=C/c1ccc[nH]1`, the growth in assay [1] is -25.5% (active); in assay [2], 37%; in [3], 26.4%; in assay [4], 27.2%; in assay [5], -10.6% (active); in assay [6], 37.2%. The growth in assay [7] was 6.92% (active); in assay [8] it was 3.71% (active); in [9], 35.6%; in assay [10] it was 35.4%.
With `CNS(=O)(=O)N1CCc2c(Br)c3c(c(OC)c2C1CCc1ccccc1)OCO3` (stereo not given), the growth is -19.5% (active) in assay [1]; -70.3% (active) in assay [2]; 4.7% (active) in assay [3]; -18.6% (active) in assay [4]; -67.7% (active) in [5]; -54.3% (active) in assay [6]. Moreover, the growth is -12.3% (active) in assay [7], 16.6% in [8], -44.9% (active) in assay [9] and -51.3% (active) in assay [10].
For `COc1ccc(SC2c3cc(OC)ccc3Oc3nc(N)c(C#N)c(N)c32)cc1` (stereo not given), the growth is 85.6% in assay [1]; 87.1% in assay [2]; 83.5% in assay [3]; 68.2% in [4]; 74.3% in assay [5]; 116% in assay [6]. For the same compound, the growth in assay [7] is 78.4%; in [8] it was 95.8%; in [9], 74.8%; in [10] it was 101%.
Turning to `Cc1ccc(Nc2nnc(-c3c[nH]c4ccccc34)o2)c(C)c1`, the growth in assay [1] is 16.2%; in assay [2], 43.9%; in assay [3], 40.2%; in assay [4], 23.2%; in assay [5] it was 8.57% (active); in assay [6], 21.8%. Further, the growth was -30.4% (active) in assay [7], 12.6% in assay [8], 1.66% (active) in [9] and -55.5% (active) in assay [10].

For the origin of these results see PubChem BioAssay (NCI).
